Results from PubChem BioAssay (NCATS).
Inconclusive results are not listed. Active and inactive are the calls of the source. Calls come from the whole dose curve; as a rule, active = well fitted curve in the direction sought with a large enough effect; inconclusive = small, poorly fitted or top-dose-only effect, or another doubt; inactive = no such curve, though single readings can be large; an effect the other way counts as inactive or inconclusive.

Experiments:
[1] = Quantitative High-Throughput drug screen in 47 multiple myeloma cell lines against the NCATS MIPE library collection: FR4_PLB cell viability assay (AID 1918924; note: nearly all actives have a fitted effect of over 35% in size); conditions: FR4_PLB myeloma cells viability, CellTiter-Glo ATP, 48 h; series mostly up to 45.8 µM
Outline: (§1)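 Relative luminescence from CellTiter-Glo served as the viability signal, referenced to DMSO-treated (100%) and cell-free medium (0%) controls. Treatment lasted 48 hours at 37C with 500 cells per well.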

[2] = Quantitative High-Throughput drug screen in 47 multiple myeloma cell lines against the NCATS MIPE library collection: Delta47_JCRB cell viability assay (AID 1918925; note: nearly all actives have a fitted effect of over 45% in size); conditions: Delta47 myeloma viability, CellTiter-Glo ATP, 48 h; series mostly up to 45.8 µM
Outline: as §1

[3] = Quantitative High-Throughput drug screen in 47 multiple myeloma cell lines against the NCATS MIPE library collection: EJM_DSMZ cell viability assay (AID 1918926; note: nearly all actives have a fitted effect of over 30% in size); conditions: EJM myeloma cell viability, CellTiter-Glo ATP, 48 h; series mostly up to 45.8 µM
Outline: as §1

[4] = Quantitative High-Throughput drug screen in 47 multiple myeloma cell lines against the NCATS MIPE library collection: ARP1_JJKsccF8 cell viability assay (AID 1918928; note: nearly all actives have a fitted effect of over 40% in size); conditions: ARP1 myeloma cells viability, CellTiter-Glo ATP, 48 h; series mostly up to 45.8 µM
Outline: (§2)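 Cell viability inhibition in this qHTS is measured via ATP content (CellTiter-Glo) after 48 h drug exposure at 37 °C. Wells hold 500 cells; DMSO-treated wells define 100% and medium-only wells 0%.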

[5] = Quantitative High-Throughput drug screen in 47 multiple myeloma cell lines against the NCATS MIPE library collection: Karpas417_ECACC cell viability assay (AID 1918961); conditions: Karpas417 myeloma viability, CellTiter-Glo ATP luminescence, 48 h; viability (% of DMSO): at 45.8 µM (top of the series)
Outline: as §1

[6] = Quantitative High-Throughput drug screen in 47 multiple myeloma cell lines against the NCATS MIPE library collection: KHM11_PLB cell viability assay (AID 1918962); conditions: KHM11 myeloma cell viability, CellTiter-Glo ATP luminescence, 48 h; series mostly up to 45.8 µM; note: nearly all actives have a fitted effect of over 35% in size
Outline: as §1

[7] = Quantitative High-Throughput drug screen in 47 multiple myeloma cell lines against the NCATS MIPE library collection: JIM3_ECACC cell viability assay (AID 1918963; note: nearly all actives have a fitted effect of over 35% in size); conditions: JIM3 myeloma viability, CellTiter-Glo ATP, 48 h; series mostly up to 45.8 µM
Outline: as §1

[8] = Quantitative High-Throughput drug screen in 47 multiple myeloma cell lines against the NCATS MIPE library collection: JJN3_DSMZ cell viability assay (AID 1918966; note: nearly all actives have a fitted effect of over 50% in size); conditions: JJN3 myeloma cells viability, CellTiter-Glo ATP, 48 h; series mostly up to 45.8 µM
Outline: as §1

[9] = Quantitative High-Throughput drug screen in 47 multiple myeloma cell lines against the NCATS MIPE library collection: H1112_PLB cell viability assay (AID 1918967; note: nearly all actives have a fitted effect of over 30% in size); conditions: H1112 myeloma cells viability, ATP luminescence, 48 h; series mostly up to 45.8 µM
Outline: as §1

[10] = Quantitative High-Throughput drug screen in 47 multiple myeloma cell lines against the NCATS MIPE library collection: Karpas25_ECACC cell viability assay (AID 1918968; note: nearly all actives have a fitted effect of over 35% in size); conditions: Karpas25 myeloma viability, CellTiter-Glo ATP, 48 h; series mostly up to 45.8 µM
Outline: as §1

[11] = Quantitative High-Throughput drug screen in 47 multiple myeloma cell lines against the NCATS MIPE library collection: KMS12PE_JCRB cell viability assay (AID 1918972); conditions: KMS12PE myeloma viability, CellTiter-Glo ATP, 48 h; series mostly up to 45.8 µM; note: nearly all actives have a fitted effect of over 30% in size
Outline: as §1

[12] = Quantitative High-Throughput drug screen in 47 multiple myeloma cell lines against the NCATS MIPE library collection: KMS20_JCRB cell viability assay (AID 1918973); conditions: CellTiter-Glo ATP, 48 h; series mostly up to 45.8 µM; note: nearly all actives have a fitted effect of over 45% in size
Outline: as §1

[13] = Quantitative High-Throughput drug screen in 47 multiple myeloma cell lines against the NCATS MIPE library collection: AMO1_DSMZ cell viability assay (AID 1918927; note: nearly all actives have a fitted effect of over 30% in size); conditions: AMO1 myeloma cells viability, CellTiter-Glo ATP luminescence, 48 h; series mostly up to 45.8 µM
Outline: as §1

[14] = Quantitative High-Throughput drug screen in 47 multiple myeloma cell lines against the NCATS MIPE library collection: Karpas620_DSMZ cell viability assay (AID 1918959); conditions: Karpas620 myeloma viability, CellTiter-Glo ATP luminescence, 48 h; series mostly up to 45.8 µM; note: nearly all actives have a fitted effect of over 30% in size
Outline: as §1

[15] = Quantitative High-Throughput drug screen in 47 multiple myeloma cell lines against the NCATS MIPE library collection: KMM1_JCRB cell viability assay (AID 1918960); conditions: KMM1 myeloma viability, CellTiter-Glo ATP luminescence, 48 h; series mostly up to 45.8 µM; note: nearly all actives have a fitted effect of over 30% in size
Outline: as §2

[16] = Quantitative High-Throughput drug screen in 47 multiple myeloma cell lines against the NCATS MIPE library collection: INA6_PLB cell viability assay (AID 1918965; note: nearly all actives have a fitted effect of over 55% in size); conditions: INA6 myeloma viability, CellTiter-Glo ATP luminescence, 48 h; series mostly up to 45.8 µM
Outline: as §1

[17] = Quantitative High-Throughput drug screen in 47 multiple myeloma cell lines against the NCATS MIPE library collection: KMS12BM_JCRB cell viability assay (AID 1918971); conditions: KMS12BM myeloma viability, CellTiter-Glo ATP, 48 h; series mostly up to 45.8 µM; note: nearly all actives have a fitted effect of over 35% in size
Outline: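 CellTiter-Glo luminescence (ATP) after 48 h compound exposure, 37C/5% CO2; 500 cells/well; MIPE 4.0 approved/investigational drugs pinned in; DMSO = 100%, media only = 0% viability.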

[18] = Quantitative High-Throughput drug screen in 47 multiple myeloma cell lines against the NCATS MIPE library collection: ARD_JJKsccE7 cell viability assay (AID 1918929); conditions: ARD myeloma cell line viability, CellTiter-Glo, 48 h; series mostly up to 45.8 µM
Outline: as §1

[19] = Quantitative High-Throughput drug screen in 47 multiple myeloma cell lines against the NCATS MIPE library collection: JIM1_ECACC cell viability assay (AID 1918964); conditions: JIM1 myeloma viability, CellTiter-Glo ATP luminescence, 48 h; series mostly up to 45.8 µM
Outline: as §1

[20] = Quantitative High-Throughput drug screen in 47 multiple myeloma cell lines against the NCATS MIPE library collection: KMS27_JCRB cell viability assay (AID 1918970); conditions: KMS27 myeloma cells, CellTiter-Glo ATP viability, 48 h; viability (% of DMSO): at 45.8 µM (top of the series); note: nearly all actives have a fitted effect of over 30% in size
Outline: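 KMS27_JCRB myeloma cells, 500 per well, exposed 48 h at 37 C, 5% CO2 to MIPE 4.0 compounds. Viability from ATP by CellTiter-Glo luminescence, normalized to DMSO (100%) and medium-only (0%) wells.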
Potency is the fitted concentration of half-maximal effect.

| SMILES | Potency [1] | Potency [2] | Potency [3] | Potency [4] | Potency [5] | Potency [6] | Potency [7] | Potency [8] | Potency [9] | Potency [10] | Potency [11] | Potency [12] | Potency [13] | Potency [14] | Potency [15] | Potency [16] | Potency [17] | Potency [18] | Potency [19] | Potency [20] |
| --- | --- | --- | --- | --- | --- | --- | --- | --- | --- | --- | --- | --- | --- | --- | --- | --- | --- | --- | --- | --- |
| Clc1ccc(C2(c3ccc(-c4cn[nH]c4)cc3)CCNCC2)cc1 | 20.9 µM (active) | 1.32 µM (active) | 20.9 µM (active) | 23.5 µM (active) | 6.62 µM (active) | 11.8 µM (active) | 26.4 µM (active) | 20.9 µM (active) | 16.6 µM (active) | 3.72 µM (active) | 23.5 µM (active) | 5.26 µM (active) |  |  |  |  |  |  |  |  |
| CC(C)(O)CC(=O)NCCn1ccc2ncnc(Nc3ccc(Oc4cccc(C(F)(F)F)c4)c(Cl)c3)c21 | 26.4 µM (active) | 18.7 µM (active) | 1.87 µM (active) |  |  |  | 23.5 µM (active) |  |  | 23.5 µM (active) | 5.9 µM (active) |  | 16.6 µM (active) | 5.9 µM (active) | 5.26 µM (active) | 29.6 µM (active) | 23.5 µM (active) |  |  |  |
| C[C@@H](N)c1ccc(C(=O)Nc2ccnc3[nH]ccc23)cc1 | 26.4 µM (active) | 26.4 µM (active) | 23.5 µM (active) |  |  | 20.9 µM (active) | 20.9 µM (active) | 20.9 µM (active) | 23.5 µM (active) |  |  | 18.7 µM (active) | 23.5 µM (active) |  |  | 20.9 µM (active) |  | 26.4 µM (active) | 13.2 µM (active) | 18.7 µM (active) |
| COc1c(C)c2c(c(O)c1CC=C(C)CCC(=O)OCCN1CCOCC1)C(=O)OC2 | 5.26 µM (active) | inactive | inactive |  |  |  |  |  | 3.32 µM (active) | 4.18 µM (active) | 3.72 µM (active) | inactive | 0.372 µM (active) | inactive |  | 1.87 µM (active) | 4.18 µM (active) | 1.18 µM (active) |  | 2.09 µM (active) |
| COc1cc2c(cc1Cc1cccc(Cl)c1F)c(=O)c(C(=O)O)cn2[C@H](CO)C(C)C | 20.9 µM (active) | 20.9 µM (active) | 20.9 µM (active) | 16.6 µM (active) |  |  | 20.9 µM (active) | 16.6 µM (active) |  | 14.8 µM (active) |  |  |  |  |  | 13.2 µM (active) | 6.62 µM (active) |  |  |  |
| CC(=O)OCC(=O)[C@@]12OC(C)(C)O[C@H]1C[C@H]1[C@@H]3C[C@H](F)C4=CC(=O)C=C[C@]4(C)[C@@]3(F)[C@@H](O)C[C@@]12C | inactive | inactive | inactive |  |  | inactive | inactive |  | inactive |  | inactive | inactive | inactive | inactive |  |  |  | 0.0148 µM (active) | inactive | inactive |
| NS(=O)(=O)c1cc(Cl)c(Cl)c(S(N)(=O)=O)c1 | inactive | inactive | inactive |  | inactive | inactive | inactive | inactive | inactive | inactive | inactive |  | inactive | inactive |  |  |  | inactive | inactive | inactive |
